Experimental data published in PubChem BioAssay AID504432 (National Center for Advancing Translational Sciences (NCATS), 2011).
Several values for one entry are separate records, joined by “and”; a condition that tells them apart may be missing. Equal values may be shown once. Records with an inconclusive call do not appear. Activity calls are given as the source filed them. Calls follow the shape of the dose curve; as a rule, active = well fitted inhibition curve with a large enough effect; inconclusive = small, poorly fitted or top-dose-only effect, or another doubt; inactive = flat fitted curve, though single readings scatter.

Assay: Confirmation Concentration-Response Assay for lipid storage modulators: for probe SAR round 2
Conditions: Drosophila S3 cells, BODIPY lipid droplet fluorescence, 18-24 h; series mostly up to 46.1 µM
Source text: NIH Molecular Libraries Probe Production Centers Network [MLPCN] NIH Chemical Genomics Center [NCGC] MLPCN Grant: 1 R03 MH085686-01 Assay Submitter (PI): Beller, Mathias; Max-Planck-Institut fur Biophysikalische Chemie NCGC Assay Overview: Storing lipids as a reservoir for energy or the anabolism of elementary metabolites is a common feature of probably all cells and is conserved from bacteria to humans. The universal cellular lipid storage organelle is the so-called lipid storage droplet (LD). Although ubiquitous, LDs share a simple structure composed of a hydrophobic core that harbors the storage lipids, which is shielded by a droplet-specific phospholipid monolayer to which proteins are attached. The current model of LD biogenesis involves an incorporation of the lipid core into the membrane leaflets of the endoplasmic reticulum (ER) followed by a subsequent budding-like maturation of a LD, which ultimately pinches off. Once released, LD volume can increase by localized lipogenesis or fusion of existing droplets. Storage lipids are re-mobilized enzymatically by lipase activity. Lipase regulation in the adipocyte is heavily studied and involves multiple components including catecholamine signaling, the LD-associated proteins Perilipin and comparative gene identification-58 (CGI-58) and at least two lipases named hormone sensitive lipase (HSL) and adipocyte triglyceride lipase (ATGL). LD regulation outside of the adipocyte is poorly understood and only few components are known. However, there is an urgent need to learn more about ectopic fat depots as mislocalized storage of lipids, for example in the liver or muscle, is an eminent health problem associated with insulin resistance or the metabolic syndrome. We developed a laser-scanning cytometer assay to enable 1,536-well screening and combined the results of the small molecules screen with an RNAi database based on lipid storage.
We dispensed 4 uL of cells at 1.25 x 10^6 cells/mL into LoBase Aurora COC 1,536-well plates (black walled, clear bottom) with a bottle-valve solenoid-based dispenser (Aurora) to obtain 5,000 cells/well. Triacsin C (Sigma-Aldrich T-4540), an inhibitor of long-chain fatty acyl CoA synthetase that blocks synthesis of triglycerides, was used as a positive control for lipid under-storage. A total of 23 nL of compound solution of different concentrations were transferred to the assay plates using a Kalypsys pin tool equipped with a 1,536-pin array containing 10-nL slotted pins (FP1S10, 0.457-mm diameter, 50.8 mm long; V&P Scientific). One microliter of oleic acid (400 uM) was added, and the plate was lidded with stainless steel rubber gasket lined lids containing pinholes. After 18-24 h incubation at 24 degree Celsius and 95% humidity, 4 uL of the dyes BODIPY 493/503 (Molecular Probes) and the Cell Tracker Red CMTPX dye (Molecular Probes) were added to the wells to stain lipid droplets and enumerate cell number, respectively. Fluorescence was detected by excitation of the fluorophores with a 488-nm laser on an Acumen Explorer (TTP Lab Tech). The total intensity in channel 1 (500-530 nm) reflected lipid droplet accumulation. Cells were detected using channel 3 (575- 640 nm) with 5-um width and 100-um depth filters. The ratio of the total intensity in PMT channel 1 over total intensity of channel 3 was also calculated. Percent activity was computed relative to an internal control (100% inhibited lipid droplet deposition due to the presence of 20 uM Triacsin C), which was added to 32 wells/plate.

Potency, active:
COc1cccc(-n2ncc3c2CCCC3NC(=O)c2ccccn2)c1 (stereo unspecified) 2.5 nM, CCOC(=O)C1CCN(C(=O)C(C)(C)NC(=O)Nc2ccc(F)c(F)c2)CC1 1990 nM, CCOC(=O)C1CCN(C(=O)C(C)(C)NC(=O)Nc2cccc(C(=O)OC)c2)CC1 7050 nM, CCOC(=O)C1CCN(C(=O)C(C)(C)NC(=O)Nc2cccc(OC)c2)CC1 4450 nM, CCOC(=O)C1CCN(C(=O)C(C)(C)NC(=O)Nc2ccc(Oc3ccccc3)cc2)CC1 353 nM, CCNC(=O)C1CCN(C(=O)C(C)(C)NC(=O)Nc2ccccc2Cl)CC1 14100 nM, CCOC(=O)C1CCN(C(=O)C(C)(C)NC(=O)Nc2ccc3ccccc3c2)CC1 4990 nM, CCOC(=O)C1CCN(C(=O)C(C)(C)NC(=O)Nc2ccccc2Cl)CC1 705 nM, O=C(NC1CCCc2c1cnn2-c1ccc(F)cc1F)c1cccs1 (stereo unspecified) 6.3 nM, CCOC(=O)C1CCN(C(=O)C(C)(C)NC(=O)Nc2ccc(Cl)cc2Cl)CC1 445 nM, O=C(NC1CCCc2c1cnn2CCO)c1ccccn1 (stereo unspecified) 1580 nM, CCOC(=O)C1CCN(C(=O)C(C)(C)NC(=O)Nc2ccc3sccc3c2)CC1 12500 nM, O=C(NC1CCCc2c1cnn2-c1ccc(F)cc1F)c1ccccc1 (stereo unspecified) 25 nM, O=C(NC1CCCc2c1cnn2-c1cccc(O)c1)c1ccccn1 (stereo unspecified) 5 nM, CC(C)(C)OC(=O)NCCOCCOCCOc1ccc(-n2ncc3c2CCCC3NC(=O)c2ccccn2)cc1 (stereo unspecified) 1.8 nM, CCOC(=O)C1CCN(C(=O)C(C)(C)NC(=O)Nc2cccc(-c3csc(C)n3)c2)CC1 25000 nM, CCOc1ccc(CCNC(=O)c2cc3sccc3n2Cc2cccc(C)c2)cc1OCC 2.2 nM, CC(C)(C)OC(=O)NCCOCCOCCOCCn1ncc2c1CCCC2NC(=O)c1ccccn1 (stereo unspecified) 158 nM, CC(C)(C)OC(=O)NCCOCCOCCOc1cccc(-n2ncc3c2CCCC3NC(=O)c2ccccn2)c1 (stereo unspecified) 5.6 nM, COc1ccc(-n2ncc3c2CCCC3NC(=O)c2ccccn2)cc1 (stereo unspecified) 1.6 nM, CCOC(=O)C1CCN(C(=O)C(C)(C)NC(=O)Nc2ccc(OC)c(Cl)c2)CC1 7910 nM, O=C(NC1CCCc2c1cnn2-c1ccc(F)cc1F)c1ccccn1 (stereo unspecified) 315 nM and 6.3 nM, CCOC(=O)C1CCN(C(=O)C(C)(C)NC(=O)Nc2ccc(C(F)(F)F)cc2Cl)CC1 141 nM, O=C(NC1CCCc2c1cnn2-c1ccc(O)cc1)c1ccccn1 (stereo unspecified) 0.7 nM, CCOC(=O)C1CCN(C(=O)C(C)(C)NC(=O)Nc2ccc(N(C)C)cc2)CC1 5600 nM, CCOC(=O)C1CCN(C(=O)C(C)(C)NC(=O)Nc2ccc(-c3ccccc3)cc2)CC1 1410 nM, CCOC(=O)C1CCN(C(=O)C(C)(C)NC(=O)Nc2ccc3c(c2)CCC3)CC1 12500 nM, O=C(N[C@H]1CCCc2c1cnn2-c1ccc(F)cc1F)c1ccccn1 22300 nM, CCN(CC)C(=O)C1CCN(C(=O)C(C)(C)NC(=O)Nc2ccccc2Cl)CC1 15800 nM

Potency, inactive:
CC(C)(NC(=O)Nc1ccccc1Cl)C(=O)N1CCC(C(=O)O)CC1, CCOC(=O)C1CCN(C(=O)C(C)(C)NC(=O)Nc2ccc(CN3CCOCC3)cc2)CC1
